The nature of assay [1]: Nuclear factor erythroid 2-related factor 2/antioxidant responsive element (Nrf2/ARE) small molecule agonists: luciferase reporter gene qHTS assay in human keratinocytes (AID 1919969). Note: nearly all actives have a fitted effect of over 35% in size. For orientation: In a reporter assay the amount or activity of a reporter protein is the signal.
Assay [2] has as its target Gonadotropin-releasing hormone receptor (Homo sapiens) (UniProt P30968). In words: Human gonadotropin-releasing hormone receptor (GnRHR) small molecule agonists, calcium flux assay in GnRHR-HEK293 cells (AID 1920063). Note: nearly all actives have a fitted effect of over 35% in size. In a few lines:
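HEK293 cells stably expressing human GnRHR were plated 18 h at 37 °C, loaded with calcium dye 1 h at 37 °C, then given compound in agonist mode; fluorescence (Ex/Em 480/540) read kinetically for 3 min at 1 s intervals.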
For orientation: Calcium assays in cells follow changes in intracellular calcium, usually with a dye or a luminescent sensor.

The target in assay [3] is KiSS-1 receptor (Homo sapiens) (UniProt Q969F8). Nature of the assay: Human kisspeptin (KISS1R) small molecule agonists, calcium flux assay in KISS1R-HEK293 cells (AID 1920064; active = well fitted activation curve with a large enough effect in the repeat runs). In a few lines:
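HEK293 cells stably expressing human KISS1R were plated 18 h at 37 °C, loaded with calcium dye for 1 h at 37 °C, then given compound by pin tool. Fluorescence (Ex/Em 480/540) was read kinetically for 3 min.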

The nature of assay [4]: G protein-coupled receptor (GPCR) small molecule agonists, calcium flux assay: HEK293 wild type cell line counter screen (AID 1920065). Summed up:
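Cells were plated and cultured 18 h at 37 C/5% CO2, then loaded with calcium dye for 1 h at 37 C. Compounds in DMSO were pin-transferred in agonist mode, and fluorescence (Ex/Em 480/540) was read kinetically for 3 min at 1 s intervals.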

Assay [5] is described as follows: p53 small molecule agonists, cell-based qHTS assay with human liver microsomes (AID 1963577).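 Note: p53 response element beta-lactamase reporter cells with liver microsomes plus NADPH.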 Summed up: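 With metabolic activation: human liver microsomes (0.5 mg/mL final) plus NADPH (0.5 mg/mL final) added alongside compounds to p53RE-bla cells; 16 h 37 C exposure; beta-lactamase read by LiveBLAzer fluorescence.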
The nature of assay [6]: p53 small molecule agonists, cell-based qHTS assay with rat liver microsomes (AID 1963578). Summed up: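 Metabolic activation by rat liver microsomes and NADPH, each 0.5 mg/mL final, added right after compounds to p53RE-bla reporter cells (4,000/well, plated 5 h earlier). 16 h at 37 C, then LiveBLAzer substrate for 2 h at room temperature in the dark; fluorescence read-out.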
Background: Quantitative high-throughput screening tests each substance at several concentrations.

Assay [7] is described as follows: p53 small molecule agonists, cell-based qHTS assay with human liver microsomes: qHTS cell viability counter screen (AID 1963579). Note: nearly all actives have a fitted effect of over 45% in size. In a few lines: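 Metabolic activation used human liver microsomes and NADPH, both 0.5 mg/mL final, over 16 hours at 37 C on p53RE-bla cells (4,000/well). Cytotoxicity measured by CellTiter-Glo luminescence, 30 min at room temperature.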

Assay [8] can be described thus: p53 small molecule agonists, cell-based qHTS assay with rat liver microsomes: qHTS cell viability counter screen (AID 1963580). Note: nearly all actives have a fitted effect of over 45% in size. In a few lines: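 Viability is assessed in parallel with the p53 reporter read: HCT-116 p53RE-bla cells receive compounds plus rat microsomes and NADPH (0.5 mg/mL final apiece), incubate 16 h at 37 C, and then CellTiter-Glo luminescence is recorded.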

The target in assay [9] is 5-hydroxytryptamine receptor 2A (Homo sapiens) (UniProt P28223). In words: 5-hydroxytryptamine receptor 2A (HTR2A) small molecule antagonists, cell-based qHTS assay (AID 1963586). Note: nearly all actives have a fitted effect of over 45% in size. Note: potency is the fitted concentration of half-maximal effect. In a few lines:
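Antagonist-mode intracellular calcium assay: DOI (4 nM) added after 5 min compound pre-incubation at room temperature to dye-loaded HTR2A-CHO cells. Fluorescence followed for 3 min, sampled every second.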

Assay [10] shares this target. Nature of the assay: 5-hydroxytryptamine receptor 2A (HTR2A) small molecule agonists, cell-based qHTS assay (AID 1963587). Note: nearly all actives have a fitted effect of over 30% in size. In a few lines:
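CHO cells stably expressing human HTR2A, plated 18 h, loaded with calcium dye 1 h at 37 C. Agonist mode: compounds added and intracellular calcium fluorescence recorded kinetically for 2 min at 1 sec intervals.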

Assay [11] concerns the target Muscarinic acetylcholine receptor M1 (Homo sapiens) (UniProt P11229). In words: Cholinergic receptor muscarinic 1 (CHRM1) small molecule antagonists, cell-based qHTS assay (AID 1963588). Note: nearly all actives have a fitted effect of over 40% in size. Summed up: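 CHRM1-CHO calcium-flux assay, antagonist mode. Cells were seeded 18 h, dye-loaded 1 h at 37 C and given compound for 5 min at RT, then acetylcholine was added at 50nM. FDSS fluorescence was read 3 min; 15 concentrations, three runs.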

The target is the same in assay [12]. In words: Cholinergic receptor muscarinic 1 (CHRM1) small molecule agonists, cell-based qHTS assay (AID 1963589). Note: nearly all actives have a fitted effect of over 35% in size. Summed up: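 CHO cells stably expressing human CHRM1, seeded 18 h at 37 C/5% CO2, dye-loaded 1 h at 37 C, then given compound in agonist mode; intracellular calcium fluorescence read kinetically at 1 s intervals. Fifteen concentrations, three independent runs.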

The nature of assay [13]: cAMP Responsive Elements (CRE) small molecule agonists, cell-based qHTS assay (AID 1963590). Summed up:
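CRE-bla HEK 293T cells in DMEM with 10% dialyzed FBS, NEAA, pyruvate and 25 mM HEPES were plated 18 h at 37 C/5% CO2, then exposed to compounds in DMSO for 3 h before LiveBLAzer B/G FRET substrate addition.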

Assay [14] in a line: cAMP Responsive Elements (CRE) small molecule antagonists, cell-based qHTS assay (AID 1963591; active = well fitted inhibition curve with a large enough effect in the signal ratio in the repeat runs, not every such curve was filed as active; the % refers to the signal ratio). In a few lines:
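CRE-bla HEK293T cells were plated 18 h at 37 °C/5% CO2, pinned with compound in DMSO, then stimulated with NKH477 at 0.25 uM final for 3 h. LiveBLAzer B/G FRET substrate was added and plates incubated 2 h at room temperature.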

For assay [15], the target named is D(2) dopamine receptor (Homo sapiens) (UniProt P14416). Nature of the assay: Dopamine D2 receptor (DRD2) small molecule antagonists, cell-based qHTS assay (AID 1963595; active = well fitted inhibition curve with a large enough effect in the signal ratio in the repeat runs, with a control signal flat; the % refers to the signal ratio). In a few lines: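 Human DRD2 antagonist qHTS measuring cAMP by HTRF. The cells are exposed to compound for 10 min, then to NKH477 (200 nM) and quinpirole (12 nM) for 30 min at RT, with Ro20-1724 (0.1 mM) present throughout.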

Assay [16] is described as follows: p53 small molecule agonists, cell-based qHTS assay: qHTS cell viability counter screen (AID 1963581). Note: nearly all actives have a fitted effect of over 45% in size. Summed up: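 p53RE-bla HCT-116 cells were exposed to compounds for 16 h at 37 C; after the beta-lactamase FRET read in the same wells, CellTiter-Glo was added and luminescence (intracellular ATP) read after 30 min at room temperature.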
Assay [17] deals with Beta-2 adrenergic receptor (Homo sapiens) (UniProt P07550). Nature of the assay: Adrenergic beta2 receptor (ADRB2) small molecule antagonists, cell-based qHTS assay (AID 1963592). Note: series mostly up to about 92 µM; nearly all actives have a fitted effect of over 50% in size. Summed up: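 Cells (CHO, stable ADRB2 overexpression) incubated 18-20hr at 37C; compounds added from DMSO; agonist mix (1nM isoproterenol, 100uM IBMX, 25uM Ro-20-1724) added; 0.5hr RT; d2-cAMP and anti-cAMP-cryptate added; 1hr RT; 665/615 nm read.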

In assay [18] the target is D(2) dopamine receptor (Homo sapiens) (UniProt P14416). Nature of the assay: Dopamine D2 receptor (DRD2) small molecule agonists, cell-based qHTS assay (AID 1963594). Note: nearly all actives have a fitted effect of over 35% in size. In a few lines:
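HEK293 cells stably expressing human DRD2, pre-treated with PDE inhibitor Ro20-1724 (0.1 mM final) and compound 10 min at room temperature, then stimulated with NKH477 (200nM […]) for 30 min. cAMP read by HTRF (665/620 nm).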

Assay [19] in a line: p53 small molecule agonists, cell-based qHTS assay (AID 1963582; active = well fitted activation curve with a large enough effect in the signal ratio in the repeat runs, not every such curve was filed as active; the % refers to the signal ratio). In a few lines:
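p53RE-bla beta-lactamase reporter cells rested 5 h at 37 C/5% CO2, then received compounds in DMSO by pin transfer and were incubated 16 h at 37 C. LiveBLAzer B/G FRET substrate was loaded for 2 h at room temperature before fluorescence reading.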

Assay [20] addresses Beta-2 adrenergic receptor (Homo sapiens) (UniProt P07550). In words: Adrenergic beta2 receptor (ADRB2) small molecule agonists, cell-based qHTS assay (AID 1963593).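 Note: CHO cells stably overexpressing human ADRB2.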 In a few lines:
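CHO cells stably over-expressing ADRB2 were plated overnight at 37C, then dosed with compounds plus a stimulation mix containing 100uM IBMX and 25uM Ro-20-1724 for 0.5hr at room temperature. cAMP was measured by HTRF competition, 1hr.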

Unmarked numbers belong to inactive results. Results filed as inconclusive are left out. Activity calls are given as the source filed them. Unless noted, calls come from the whole dose curve.

Sequence of D(2) dopamine receptor (Homo sapiens) (P14416 whole entry, looked up): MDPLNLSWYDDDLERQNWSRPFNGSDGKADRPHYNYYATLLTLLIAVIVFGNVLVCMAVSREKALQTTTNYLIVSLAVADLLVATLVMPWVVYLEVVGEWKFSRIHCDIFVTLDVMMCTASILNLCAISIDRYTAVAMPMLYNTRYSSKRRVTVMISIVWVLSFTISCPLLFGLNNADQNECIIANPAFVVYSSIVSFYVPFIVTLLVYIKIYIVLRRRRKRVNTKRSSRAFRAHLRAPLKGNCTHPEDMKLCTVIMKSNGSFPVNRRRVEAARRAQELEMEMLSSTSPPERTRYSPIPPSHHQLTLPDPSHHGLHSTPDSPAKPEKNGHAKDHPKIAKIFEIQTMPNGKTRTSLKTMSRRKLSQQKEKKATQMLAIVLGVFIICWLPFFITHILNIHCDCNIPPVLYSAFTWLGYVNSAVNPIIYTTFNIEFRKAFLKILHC
Sequence of KiSS-1 receptor (Homo sapiens) (Q969F8 whole entry, looked up): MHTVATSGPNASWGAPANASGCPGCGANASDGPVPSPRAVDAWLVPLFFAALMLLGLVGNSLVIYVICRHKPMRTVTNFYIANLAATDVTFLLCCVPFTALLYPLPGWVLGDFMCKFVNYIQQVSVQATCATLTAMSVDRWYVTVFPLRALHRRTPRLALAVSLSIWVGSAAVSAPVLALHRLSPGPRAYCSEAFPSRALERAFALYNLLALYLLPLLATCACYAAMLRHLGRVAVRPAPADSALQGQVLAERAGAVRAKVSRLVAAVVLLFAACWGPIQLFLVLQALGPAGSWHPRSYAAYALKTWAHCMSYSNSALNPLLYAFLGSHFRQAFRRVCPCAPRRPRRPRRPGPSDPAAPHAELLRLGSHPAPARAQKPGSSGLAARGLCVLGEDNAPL
Sequence of Gonadotropin-releasing hormone receptor (Homo sapiens) (P30968 whole entry, looked up): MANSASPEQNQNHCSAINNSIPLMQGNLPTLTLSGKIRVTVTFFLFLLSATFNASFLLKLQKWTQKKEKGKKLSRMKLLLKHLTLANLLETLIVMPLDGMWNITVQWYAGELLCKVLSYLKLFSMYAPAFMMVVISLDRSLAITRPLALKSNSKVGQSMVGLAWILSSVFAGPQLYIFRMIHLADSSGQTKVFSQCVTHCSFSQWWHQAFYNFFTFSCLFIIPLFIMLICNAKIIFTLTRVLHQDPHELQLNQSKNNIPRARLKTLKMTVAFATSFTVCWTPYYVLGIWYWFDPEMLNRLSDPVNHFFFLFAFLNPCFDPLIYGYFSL
Sequence of 5-hydroxytryptamine receptor 2A (Homo sapiens) (P28223 whole entry, looked up): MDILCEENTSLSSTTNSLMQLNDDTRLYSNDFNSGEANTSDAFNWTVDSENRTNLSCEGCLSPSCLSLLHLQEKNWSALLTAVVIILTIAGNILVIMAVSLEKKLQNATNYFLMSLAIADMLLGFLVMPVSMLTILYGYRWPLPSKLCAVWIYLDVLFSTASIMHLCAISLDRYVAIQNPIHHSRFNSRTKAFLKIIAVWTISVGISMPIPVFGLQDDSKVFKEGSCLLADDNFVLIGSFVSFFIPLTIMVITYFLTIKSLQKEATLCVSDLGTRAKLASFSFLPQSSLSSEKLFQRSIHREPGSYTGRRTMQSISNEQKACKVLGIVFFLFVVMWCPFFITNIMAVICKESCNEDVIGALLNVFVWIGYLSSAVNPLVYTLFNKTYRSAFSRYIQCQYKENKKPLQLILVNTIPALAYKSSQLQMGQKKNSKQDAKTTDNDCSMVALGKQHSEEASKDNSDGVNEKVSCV
Sequence of Beta-2 adrenergic receptor (Homo sapiens) (P07550 whole entry, looked up): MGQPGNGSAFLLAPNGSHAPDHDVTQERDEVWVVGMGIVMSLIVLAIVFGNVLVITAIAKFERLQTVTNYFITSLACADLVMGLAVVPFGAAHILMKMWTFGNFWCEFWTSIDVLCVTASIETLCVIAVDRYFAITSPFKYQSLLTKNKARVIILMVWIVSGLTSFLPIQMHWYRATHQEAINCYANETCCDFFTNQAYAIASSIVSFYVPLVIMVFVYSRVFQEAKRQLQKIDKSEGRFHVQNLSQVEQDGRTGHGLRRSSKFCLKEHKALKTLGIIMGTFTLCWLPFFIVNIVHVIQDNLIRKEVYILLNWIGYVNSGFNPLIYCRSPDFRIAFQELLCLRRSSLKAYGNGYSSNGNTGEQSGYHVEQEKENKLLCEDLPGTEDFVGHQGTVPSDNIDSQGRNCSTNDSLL
Sequence of Muscarinic acetylcholine receptor M1 (Homo sapiens) (P11229 whole entry, looked up): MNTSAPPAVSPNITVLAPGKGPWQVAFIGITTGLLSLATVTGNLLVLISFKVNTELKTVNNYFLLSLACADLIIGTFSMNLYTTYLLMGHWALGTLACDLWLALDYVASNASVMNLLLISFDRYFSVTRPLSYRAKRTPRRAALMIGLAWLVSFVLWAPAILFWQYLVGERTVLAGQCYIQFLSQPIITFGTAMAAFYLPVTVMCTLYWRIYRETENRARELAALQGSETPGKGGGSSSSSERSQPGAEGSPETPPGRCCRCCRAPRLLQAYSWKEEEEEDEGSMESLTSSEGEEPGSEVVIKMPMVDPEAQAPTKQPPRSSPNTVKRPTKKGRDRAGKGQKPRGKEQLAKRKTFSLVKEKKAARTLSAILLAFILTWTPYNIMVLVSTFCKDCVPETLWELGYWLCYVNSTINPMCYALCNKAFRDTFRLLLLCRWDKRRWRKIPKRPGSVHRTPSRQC

In the case of `Nc1ncnc2c1ncn2[C@@H]1O[C@H](CO)[C@@H](O)[C@H]1O`, the Potency entry in assay [1], in [2], in assay [5], in assay [6], in [7] and in assay [8] was “inactive” in each case. Further, the Potency entry in assay [9], in [10], in assay [11], in [12], in [13] and in assay [14] was “inactive” throughout. Also, the Potency result in assay [15] is “inactive”. Moreover, the outcome in assay [3] and in assay [4] was inactive.

Turning to `Nc1ccc(Oc2cccc(Oc3ccc(N)cc3)c2)cc1`, the Potency entry in assay [1], in assay [2], in assay [5], in [6], in assay [7] and in [8] was “inactive” each time. Also, the Potency result in [16], in [11], in [13], in assay [14], in [17] and in [18] was “inactive” in each case. Moreover, the Potency result in assay [15] is “inactive”. Also, the result in assay [3] and in [4] was inactive. Also, the Potency in assay [9] was 840 nM (active).

As to `CCCCCCn1c(=O)c2c(ncn2C)n(C)c1=O`, the Potency result in [1], in [2], in assay [5], in assay [6], in assay [7] and in assay [8] was “inactive” in each case. Also, the Potency result in assay [16], in [9], in assay [10], in assay [11], in [12] and in assay [13] was “inactive” each time. Besides, the Potency entry in assay [14], in assay [18] and in [15] was “inactive” each time. Further, the result in [3] and in [4] was inactive.

With `Cc1cc(=O)[nH]c(=O)[nH]1`, the Potency entry in assay [1], in assay [2], in [5], in [6], in [8] and in [19] was “inactive” throughout. Moreover, the Potency entry in assay [9], in assay [10], in [12], in assay [13], in assay [14] and in assay [18] was “inactive” throughout. The outcome in assay [3] and in assay [4] was inactive.

Regarding `CCN1CCCC1CNC(=O)c1cc(S(N)(=O)=O)ccc1OC` (configuration not stated), the Potency result in assay [1], in assay [2], in assay [5], in assay [6], in assay [7] and in [8] was “inactive” each time. For the same compound, the Potency entry in assay [20] and in assay [18] was “inactive” each time. In addition, the outcome in [3] and in assay [4] was inactive.

On to `COc1ccc(CCC(=O)c2c(O)cc(O[C@@H]3O[C@H](CO)[C@@H](O)[C@H](O)[C@H]3O[C@@H]3O[C@@H](C)[C@H](O)[C@@H](O)[C@H]3O)cc2O)cc1O`, for which the Potency result in [1], in assay [2], in assay [5], in [6], in assay [7] and in assay [8] was “inactive” in each case. Moreover, the Potency entry in assay [19], in [9], in assay [10], in assay [11], in [12] and in [14] was “inactive” in each case. Also, the Potency result in [17] and in [18] was “inactive” in each case. The result in [3] and in assay [4] was inactive.

Consider `CC(C)(C)C(=O)OCOC(=O)[C@@H]1N2C(=O)[C@@H](NC(=O)[C@H](N)c3ccccc3)[C@H]2SC1(C)C`, for which the Potency entry in assay [1], in assay [2], in assay [5], in [6], in [7] and in assay [8] was “inactive” throughout. The Potency entry in assay [16], in [9], in assay [10], in assay [11], in assay [12] and in [17] was “inactive” in each case. In addition, the Potency entry in assay [20] and in assay [18] was “inactive” throughout. Also, the result in assay [3] and in assay [4] was inactive.

With `CCCCCCOC(=O)C(C)C`, the Potency result in assay [1], in assay [2], in assay [5], in [6], in assay [7] and in assay [8] was “inactive” each time. Moreover, the Potency result in assay [19], in assay [9], in assay [10], in assay [11], in assay [12] and in assay [13] was “inactive” in each case. In addition, the Potency result in assay [17], in [20], in assay [18] and in [15] was “inactive” throughout. Also, the result in assay [3] and in assay [4] was inactive.

The values above are taken from PubChem BioAssay (Tox21).
